This is a sample that favours compounds with a hit; in the whole collection about 15% have one here.
ELG1 DNA repair – qHTS screen for small molecules that inhibit ELG1-dependent DNA repair in human embryonic kidney (HEK293T) cells expressing luciferase-tagged ELG1; HEK293T ELG1-luciferase reporter, luminescence, 16 h; DNA damage induced by 5-fluorouridine; Potency, µM (titrated, usually from 46.1 µM), for inactives: at the highest dose activity change, negative = inhibition, hits mostly inhibitors; actives 2.3% (n = 330,000); AID 504467, 2011; also: nearly all actives have a fitted effect of over 55% in size
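Step one: seed 2,000 cells per well. Step two: pin-transfer compound or DMSO alongside 5-fluorouridine. Step three: incubate 16 hr, 37 °C, 5% CO2. Step four: add ONE-Glo, wait 30 min, read luminescence.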
DT40 TDP1 CPT – qHTS for Inhibitors of human tyrosyl-DNA phosphodiesterase 1 (TDP1): qHTS in cells in presence of CPT; chicken DT40 Tdp1-/-;hTDP1 cells + 20 nM CPT, ATP luminescence, 48 h; Potency, µM (titrated, usually from 46.2 µM), for inactives: at the top dose activity change, negative = growth inhibition, most hits filed as inhibitors; actives 12% (n = 420,000); AID 686979, 2013; also: nearly all actives have a fitted effect of over 55% in size
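Cell growth measured by CellTiter-Glo luminescence after a minimum 48 h, 37 C compound exposure with 20 nM CPT in Tdp1-knockout DT40 cells stably expressing hTDP1, seeded 400/well; qHTS titration format.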
12-LOX inh – Primary qHTS assay for inhibitors of human arachidonate 12S-lipoxygenase (ALOX12): Round 2 | purified 12hLO, xylenol orange hydroperoxide absorbance | AID 1671190, 2021 | Potency, µM (series often up to 108 µM), without a hit: at the top dose activity change, negative = inhibition, most hits filed as inhibitors | Polyunsaturated fatty acid lipoxygenase ALOX12 (Homo sapiens), P18054 | actives 1.1% (n = 580,000)
Target sequence (P18054 whole entry, looked up): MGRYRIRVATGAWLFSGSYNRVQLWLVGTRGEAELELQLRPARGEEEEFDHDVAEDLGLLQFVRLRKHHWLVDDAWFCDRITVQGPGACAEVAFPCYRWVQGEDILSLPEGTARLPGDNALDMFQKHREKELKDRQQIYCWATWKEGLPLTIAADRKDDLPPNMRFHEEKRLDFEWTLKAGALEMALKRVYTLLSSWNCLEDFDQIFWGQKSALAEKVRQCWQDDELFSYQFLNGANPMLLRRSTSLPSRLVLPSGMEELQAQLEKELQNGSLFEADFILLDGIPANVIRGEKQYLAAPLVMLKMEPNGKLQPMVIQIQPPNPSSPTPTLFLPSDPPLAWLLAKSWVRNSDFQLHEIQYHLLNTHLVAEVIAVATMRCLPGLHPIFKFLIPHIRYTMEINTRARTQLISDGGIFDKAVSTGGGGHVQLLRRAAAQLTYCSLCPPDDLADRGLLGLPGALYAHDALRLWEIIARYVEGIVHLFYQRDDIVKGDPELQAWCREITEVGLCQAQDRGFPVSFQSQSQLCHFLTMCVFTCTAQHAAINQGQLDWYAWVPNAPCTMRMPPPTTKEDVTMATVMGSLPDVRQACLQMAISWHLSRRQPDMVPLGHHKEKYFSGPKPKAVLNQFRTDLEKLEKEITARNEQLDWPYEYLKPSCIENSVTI
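Purified human 12hLO (150 nM final) in 25 mM Hepes, 0.01% Triton X-100, pH 7.0 was preincubated 15 min at room temperature with compound. Then 40 uM arachidonic acid was added, 30 min. Hydroperoxide was read by Fe-XO absorbance ratio 573/405 nm.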
VP16 counter – VP16 counterscreen qHTS for inhibitors of ROR gamma transcriptional activity. actives 3.5% (n = 310,000). Drosophila S2 Gal4-VP16 UAS-luciferase, luminescence, 20 h. Potency, µM (series often up to 53.6 µM), for the others: top-dose activity, negative = inhibition, hits mostly inhibitors. AID 2546, 2010;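 also: Gal4-VP16 expression switched on by copper sulfate through the metallothionein promoter; nearly all actives have a fitted effect of over 50% in size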
RORg inh – qHTS for inhibitors of ROR gamma transcriptional activity; Nuclear receptor ROR-gamma (Mus musculus), P51450; Drosophila S2 Gal4-RORgamma UAS-luciferase reporter, 20 h; Potency, µM (top dose mostly 53.6 µM), without a hit: at the top dose activity change, negative = inhibition, hits mostly inhibitors; actives 5.4% (n = 310,000); AID 2551, 2010; also: nearly all actives have a fitted effect of over 60% in size
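Drosophila Schneider cells stably carrying a metallothionein-driven Gal4 DBD–ROR gamma fusion and a UAS-Photinus luciferase reporter were exposed to compound for 1 hr, then induced with copper sulfate (700 uM final) for 20 hr at ambient temperature before luminescence reading.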
DT40 TDP1 no CPT – qHTS for Inhibitors of human tyrosyl-DNA phosphodiesterase 1 (TDP1): qHTS in cells in absence of CPT; actives 15% (n = 420,000); Potency, µM (series often up to 46.2 µM), without a hit: top-dose activity change, negative = growth inhibition, hits mostly inhibitors; AID 686978, 2013; DT40 Tdp1-/- hTDP1 cells, no CPT, ATP luminescence, 48 h; also: nearly all actives have a fitted effect of over 55% in size
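Seeded 400 DT40-hTDP1 cells/well (vehicle DMSO, no 20 nM CPT); pinned compounds; ≥48 hr at 37 °C; CellTiter-Glo luminescence as viability measure.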
* marks the source's active call; other numbers are inactive results; [ ] = remark or other dose. Calls follow the shape of the dose curve; as a rule, active = well fitted curve in the direction sought with a large enough effect; inconclusive = small, poorly fitted or top-dose-only effect, or another doubt; inactive = no such curve, though single readings can be large; an effect the other way counts as inactive or inconclusive. % is scaled to controls: 0 for no effect and ±100 for the full control effect; potency is read from the fitted curve at half-maximal effect.

`C=CCOc1ccc(CNn2cn[nH]c2=S)cc1OCC` gave ELG1 DNA repair 0.7%, DT40 TDP1 CPT 2.4%, 12-LOX inh inconclusive, VP16 counter -12.7%, RORg inh 11.2µM* and DT40 TDP1 no CPT -0.2%.
For Cc1c(C(=O)O)cccc1-c1ccc(/C=N/n2cnnc2)o1 the results were ELG1 DNA repair 27.9%, DT40 TDP1 CPT 0.2%, 12-LOX inh -9.2%, VP16 counter -7.6%, RORg inh 3.1% and DT40 TDP1 no CPT 13.8%.
For COc1ccc(C(=O)Nc2ccc3oc(C)nc3c2)c(O)c1 the results were 12-LOX inh -16.0%.
Screening COc1cccc(-c2cc(C(=O)N/N=C/c3ccco3)c3ccccc3n2)c1 returned ELG1 DNA repair 1.8%, DT40 TDP1 CPT inconclusive, 12-LOX inh -22.8%, VP16 counter 7.08µM*, RORg inh 3.16µM* and DT40 TDP1 no CPT 0.92µM*.
CC[C@H]1c2[nH]c3ccccc3c2C[C@@H]2C(=O)N(c3ccc(F)cc3)C(=O)N21 was read as ELG1 DNA repair 8.2µM*, DT40 TDP1 CPT 16.4µM*, 12-LOX inh -5.7% and DT40 TDP1 no CPT inconclusive.
Cc1ccc(CC(=S)N2CCOCC2)cc1 was read as ELG1 DNA repair 13.8%, DT40 TDP1 CPT -0.7%, 12-LOX inh inconclusive, VP16 counter 6.8%, RORg inh -8.3% and DT40 TDP1 no CPT -20.0%.
For CC(C)c1[nH]nc2c1C(c1cccs1)C(C#N)=C(N)O2 (stereo not drawn) the results were ELG1 DNA repair -19.2%, DT40 TDP1 CPT inconclusive, 12-LOX inh inconclusive, VP16 counter -22.0%, RORg inh -29.5% and DT40 TDP1 no CPT inconclusive.
For O=C(O)Cn1c(C(F)(F)F)nc2ccccc21 the results were DT40 TDP1 CPT 2.0%, 12-LOX inh -17.2%, VP16 counter 3.4%, RORg inh -33.5% and DT40 TDP1 no CPT -27.6%.
CCN1C(=NCCOC)N[C@@H](c2cccc(C(F)(F)F)c2)C(C(=O)OC)=C1C was read as ELG1 DNA repair 16.0%, DT40 TDP1 CPT 20.6µM*, 12-LOX inh inconclusive, VP16 counter 0.0%, RORg inh inconclusive and DT40 TDP1 no CPT 18.4µM*.
`Cn1c(=O)c2cc(NC(=S)NC3CCCCC3)ccc2n1Cc1ccc(F)cc1` gave DT40 TDP1 CPT -13.5%, 12-LOX inh inconclusive and DT40 TDP1 no CPT inconclusive.
Screening COc1ccc(C2c3c(n(C)c4ccccc34)C(=O)N2CC(=O)Nc2cccc(Cl)c2C)cc1 (stereo not drawn) returned DT40 TDP1 CPT inconclusive, 12-LOX inh -19.1% and DT40 TDP1 no CPT inconclusive.
CCN(c1ccccc1)c1nnc(NC(=O)Nc2ccc(Br)cc2)s1 was read as DT40 TDP1 CPT 2.91µM*, 12-LOX inh -7.4% and DT40 TDP1 no CPT 3.66µM*.
For COc1ccccc1Cn1cc(C(=O)c2ccccc2)c(=O)c2cc(OC)c(OC)cc21 the results were DT40 TDP1 CPT inconclusive, 12-LOX inh -2.7% and DT40 TDP1 no CPT inconclusive.
Screening Cc1nn(C)c(C)c1CNC(=O)c1nn2c(c1Cl)NC(c1cccs1)CC2C(F)(F)F (stereo not drawn) returned ELG1 DNA repair inconclusive, DT40 TDP1 CPT 16.4µM*, 12-LOX inh 8.1%[57.4 µM], VP16 counter inconclusive, RORg inh inconclusive and DT40 TDP1 no CPT 9.2µM*.
O=S(=O)(c1ccccc1)N1CCN(c2ccnc3cc(Cl)ccc23)CC1 was read as ELG1 DNA repair inconclusive, DT40 TDP1 CPT 16.4µM*, 12-LOX inh -5.6%, VP16 counter inconclusive, RORg inh inconclusive and DT40 TDP1 no CPT inconclusive.
Screening COC(=O)c1ccc2nc(CO[C@H]3CN(Cc4ccc5c(c4)OCO5)C[C@H]3F)[nH]c2c1 returned 12-LOX inh 25.9%[176 µM].
`COc1ccc(N2CC3CCC(C2)N3C(=O)c2ccc3c(c2)OCO3)cc1` gave 12-LOX inh 11.9%[6.33 µM].
For Cc1onc(-c2ccccc2)c1C(=O)OCCOc1ccc([N+](=O)[O-])cc1[N+](=O)[O-] the results were ELG1 DNA repair 14.6µM*, DT40 TDP1 CPT inconclusive, 12-LOX inh 92.5%, VP16 counter -20.5%, RORg inh 33.2% and DT40 TDP1 no CPT 20.6µM*.

Compound activity: PubChem, National Center for Advancing Translational Sciences (NCATS)
